The values that follow come from ChEMBL document CHEMBL3988442, “University of Dundee, Small-Polar-MMV Screening Library” (2021).

About 13,000 (27%) of roughly 48,000 compounds showed an effect of 50% or more. The list shows a part of the results.

For the assay, the system named is Wolbachia pipientis. Kind of assay: Anti-Wolbachia Cell-Based Screen. The assay is classed as functional. Also on record: scale not given: in the data most compounds retested in dose-response had high values. Particulars: 5 µM.
`COCC1COCCC12CCN(Cc1cccs1)CC2.O=C(O)C(F)(F)F` (stereo unspecified): the “Percent Effect” value is on record as 99.73%.
`Cc1nc2c(c(NCCc3nc(C)c(Cl)s3)n1)CCNCC2`: the “Percent Effect” value came out at 2.221%.
`c1cc(CN2CCCCC2)cc(NCc2cc[nH]n2)c1`: the “Percent Effect” value is recorded as 0.9619%.
Turning to `CCCS(=O)(=O)N1C[C@@H]2COC[C@@H](Cc3nc(C)no3)[C@@H]2C1`, the “Percent Effect” value is reported as 1.373%.
`O=C(CCC1CCCC1)N1CCC(c2ncc3c(n2)CCNC3)CC1`: the “Percent Effect” value is given as -4.401%.
As for `Cn1cnc(S(=O)(=O)NCCCN2CCCCCC2=O)c1Cl`, the figure is 103.8%; as for `Cc1cn2c(n1)CCC(NC(=O)c1cc(C(C)C)no1)C2` (stereo unspecified), 2.478%; as for `O=C(c1ncncc1Cl)N1CCN(c2ccc(Cl)cc2)CC1`, -23.14%.
Consider `COCCCN(CCOC)Cc1nc2c(cnn2C)c(=O)[nH]1`, for which the “Percent Effect” value amounted to 93.22%.
For `O=C1NCCO[C@H]2CN(C(=O)CCc3ccccc3Cl)CC[C@@H]12`, the “Percent Effect” value is listed as -36.6%.
As for `CN1CCC2(CC1)CN(C(=O)c1cccc3cccnc13)CCN2C`, the figure is -18.03%.
For `COCCc1noc(Cn2ccc3ncccc3c2=O)n1`, the “Percent Effect” value was -12.09%.
For the compound `CCNc1ncc(C(=O)NC2CCSC2)cn1` (stereo unspecified), the “Percent Effect” value is recorded as 5.956%.
As for `COc1ccc2c(c1)CCCN(CC(=O)NCC1CCCO1)C2` (stereo unspecified), the “Percent Effect” value is recorded as 92.35%.
Regarding `CCN(CC)C(=O)N1CCN(C2=NCC(C)S2)CC1` (stereo unspecified), the “Percent Effect” value came to -3.513%.
Consider `Cc1ncc(CNC(C)(C)CO)c2cc(C(=O)c3ccc(Br)cc3)oc12`, for which the “Percent Effect” value came to 82.9%.
For the compound `CSc1cccc(CN(C)C(=O)Nc2nc(C)n(C)n2)c1`, the “Percent Effect” value is listed as 2.052%.
As for `Cc1ccc(C(=O)N2CCOCC2)cc1NCc1ccsc1`, the figure is -10.53%.
Take `CCc1ccc(C(=O)N2CCC(c3nncn3CC)CC2)o1`: the “Percent Effect” value came out at 130.6%.
Take `CCN(C)C(=O)c1cc(-c2ccn(C(C)C)n2)n2ccccc12`: the “Percent Effect” value is listed as 6.69%.
Consider `O=C(NCc1cc(O)ncn1)C1COc2ccccc2C1` (stereo unspecified), for which the “Percent Effect” value was -5.183%.
Consider `CCCn1ccnc1CN1CCC(Oc2cccc(F)c2)(C(=O)O)CC1`, for which the “Percent Effect” value is -7.212%.
For the compound `O=S(=O)(Nc1nccs1)c1cc(Cl)cc2c1OCC2`, the “Percent Effect” value was found to be -24.06%.
For `Cc1ccc(F)cc1-n1c(COC(C)C)n[nH]c1=O`, the “Percent Effect” value stood at 6.19%.
On to `Cn1nccc1-c1cnc2n1CCNC21CCN(C(=O)C2(C)CC2)CC1`, for which the “Percent Effect” value is listed as 92.03%.
With `COc1coc(C(=O)Nc2nc(-c3ccncc3)cs2)cc1=O`, the “Percent Effect” value is on record as 126.8%.
Take `Cc1nc(NC(=O)OC(C)(C)C)sc1C#N`: the “Percent Effect” value was 16.95%.
For `Cc1ccc(OCCC(=O)NCCCN2CCCC2=O)c(C)c1`, the “Percent Effect” value stood at -5.078%.
The value for `O=C1CCCc2occ(C(=O)N3CCCC4(CCNC4)C3)c21` (stereo unspecified) was -0.7654%; that for `CN(C)CC1CSCCCN1C(=O)Nc1ccc(C(C)(C)C)cc1` (stereo unspecified) was -13.3%; that for `Cn1cccc1CN1CCC2(CCCN(C(=O)c3cnccn3)C2)C1.O=C(O)C(F)(F)F` (stereo unspecified) was -0.2095%.
For `Cc1ccoc1-c1nnc(CNCCn2cccn2)o1`, the “Percent Effect” value is given as -4.902%.
As to `CC(NCc1cccc(COC2CCCC2)c1)c1cnn(C)c1` (stereo unspecified), the “Percent Effect” value is 126.5%.
As for `CCOCc1nc2c(c(N(C)Cc3snnc3C)n1)CCNCC2`, the “Percent Effect” value is given as 2.794%.
Regarding `CN(Cc1cnn(C)c1)C(=O)c1ccc(=O)n(Cc2ccccc2)n1`, the “Percent Effect” value was 97%.
For `Cc1nc(C)n(CC2CCCN(Cc3cc(C#N)ccc3F)C2)n1` (stereo unspecified), the “Percent Effect” value was 126.4%.
The value for `Oc1cc(CCC2CCCCN2)cc(-c2cccnc2)c1` (stereo unspecified) was 13.71%.
As to `OC(CN1CCC(c2ccn[nH]2)CC1)c1cccc(C(F)(F)F)c1` (stereo unspecified), the “Percent Effect” value stood at 117.8%.
The value for `Cc1noc(C)c1CS(=O)(=O)CC(=O)N1c2ccccc2CC1C` (stereo unspecified) was 25.49%.
As for `CC(NC(=O)N1CCC2(C1)OCCO2)c1ccc(F)cc1Cl` (stereo unspecified), the figure is -14.1%; as for `Cc1noc(C)c1C(=O)N1CCC(c2[nH]ncc2S(C)(=O)=O)C1` (stereo unspecified), 95.01%; as for `Cc1n[nH]cc1CNCc1cccc(OCC(F)(F)F)c1.Cl`, -11.93%.
As to `O=C(O)C(F)(F)F.c1csc(CN2C[C@H](OCC3CC3)[C@H]3COC[C@H]32)n1`, the “Percent Effect” value turned out to be 114.6%.
Consider `Cc1ccc(CNCc2c[nH]nc2C(C)(C)C)c(OC2CCOC2)c1` (stereo unspecified), for which the “Percent Effect” value was 13.41%.
As for `O=C(N[C@@H]1CN(Cc2c[nH]nc2-c2ccccc2)C[C@H]1O)c1cc[nH]n1`, the figure is 121.8%.
In the case of `Cc1nn(C)c(N2CCOCC2)c1CNCc1ccoc1C`, the “Percent Effect” value was found to be 153.8%.
Turning to `CC(=O)NCc1nnc2n1CCN(Cc1cccs1)C2.O=C(O)C(F)(F)F`, the “Percent Effect” value is given as -7.249%.
The value for `O=C(c1ccccc1F)N1CCN(c2ccc(-n3cccc3)nn2)CC1` was -6.21%; that for `COc1ccc(CNCc2cc(Br)c3c(c2)OCO3)cc1` was -3.854%; that for `Oc1ccc(-c2c(-c3ccccc3)ncn2C2CCNC2)cc1` (stereo unspecified) was 5.17%.
`Cc1ccc(CN2CCC3(C2)C(=O)N(CC2CC2)c2ccccc23)s1.O=C(O)C(F)(F)F` (stereo unspecified): the “Percent Effect” value was found to be 106.7%.
Regarding `COc1ccccc1CN1C[C@@H](F)[C@@H](OCc2nc3ccccc3[nH]2)C1`, the “Percent Effect” value is 0.7932%.
The value for `CN1CC2(CCN(Cc3cccnc3)CC2)c2cccc(F)c21.Cl` was 16.02%; that for `COc1ccc2c(c1OC)Cc1c-2nc(N)c(C#N)c1C1CCOC1` (stereo unspecified) was 97.76%; that for `CCN(CCO)C(=O)C1CCC(=O)N(CCc2cccc(F)c2)C1` (stereo unspecified) was -9.721%.
As for `O=C(O)C(F)(F)F.O=C(O)C(F)(F)F.c1cc2nc(C3CCN(CC4CC4)CC3)nn2cc1N1CCCC1`, the figure is -8.773%; as for `CN(CC(=O)Nc1nc2c(s1)CCCCCC2)C(=O)c1ccco1`, -14.29%.
Regarding `CN(Cc1cscn1)C1CCN(C(=O)OC(C)(C)C)CC1`, the “Percent Effect” value is listed as -0.6066%.
Turning to `CCc1noc(C(C)N2CCC(C(=O)Nc3cnn(CC)c3)CC2)n1` (stereo unspecified), the “Percent Effect” value is listed as 11.99%.
In the case of `COCCN1CCC2(COCCN(C(=O)Cc3cccs3)C2)C1.O=C(O)C(F)(F)F` (stereo unspecified), the “Percent Effect” value is 3.842%.
As for `CC(C)c1nc(-c2cc(C(=O)O)c3ccccn23)cs1`, the figure is 13.08%; as for `CCc1nnc2ccc(NCC3(N4CCCCC4)CCOCC3)nn12`, -22.71%.
Regarding `CC(Oc1ccccc1C(F)(F)F)C(=O)NS(=O)(=O)C(C)C` (stereo unspecified), the “Percent Effect” value is given as -1.095%.
On to `Cc1ccccc1NC(=O)CNC(C)COc1ccccc1` (stereo unspecified), for which the “Percent Effect” value was -5.07%.
As for `O=C(NCc1ccccc1)C1CN(c2ccccn2)CCO1` (stereo unspecified), the “Percent Effect” value was found to be 195.5%.
Take `CN(C)CCN1CCCC12CCN(C(=O)c1ccco1)CC2.O=C(O)C(F)(F)F.O=C(O)C(F)(F)F`: the “Percent Effect” value stood at 96.22%.
Regarding `CCOc1ccccc1NC(=O)NCc1ccoc1`, the “Percent Effect” value is reported as 6.288%.
For `O=C(Cc1ccc2c(c1)CCC2)N1CCCC1Cn1cccn1` (stereo unspecified), the “Percent Effect” value is 137.3%.
As for `CCn1ccnc1CN1CCN(Cc2ccc(C#N)cc2)CC1`, the figure is -17.04%.
As for `Cc1ncc(S(C)(=O)=O)c(N(C)CCCc2cnn(C)c2)n1`, the figure is 106.8%; as for `CC(C)OCCS(=O)(=O)N1CCCC1c1cccc(N(C)C)c1` (stereo unspecified), 4.069%; as for `CS(=O)(=O)c1ccc(C(=O)NCc2nc3cc(F)ccc3[nH]2)cc1`, 97.05%.
`Cc1cnn(C2CCCN(C(=O)c3ccn(C)c(=O)c3)C2)c1` (stereo unspecified): the “Percent Effect” value is -5.065%.
In the case of `CC1COCCN1C(=O)c1ccc(=O)n(CCOc2ccccc2)n1` (stereo unspecified), the “Percent Effect” value is reported as -6.742%.
As for `Cc1cnn(CCC(=O)N2CCCN(c3ncccc3C#N)CC2)c1`, the figure is 7.127%.
In the case of `CC(C)c1nnc2n1CCN(CCC(=O)Nc1sccc1C#N)C2`, the “Percent Effect” value was 103.7%.
The value for `O=C(NC1CC1)C1CNCCN1C(=O)CCc1ccc2c(c1)OCO2` (stereo unspecified) was 13.7%; that for `COCCc1noc(CN2CCCC(Cn3nc(C)nc3C)C2)n1` (stereo unspecified) was 0.4033%; that for `Cc1cccn2cc(CN3CCCC(c4noc(C5CC5)n4)C3)nc12` (stereo unspecified) was -10.66%.
As for `Cc1cccc(-c2[nH]ncc2CNCC2CCN(CC(C)O)CC2)c1` (stereo unspecified), the figure is -2.172%.
As for `CC(=O)Nc1cccc2c1ccn2CC(=O)NC(C)C`, the figure is 119.7%.
For `OC(CN(Cc1ccccc1)Cc1ccon1)c1ccco1` (stereo unspecified), the “Percent Effect” value is on record as 27.39%.
As to `N#CCCN(CCN1CCOCC1)Cc1ccc(F)c(Br)c1`, the “Percent Effect” value came out at 132.9%.
In the case of `CCCc1n[nH]c(C2CN(C(=O)c3ccc[nH]3)CCO2)n1` (stereo unspecified), the “Percent Effect” value turned out to be 125.3%.
Consider `Cc1cc(CN(C)C2CCN(c3cccc(-c4cscn4)c3)CC2)on1`, for which the “Percent Effect” value was -19.07%.
In the case of `Cn1ccnc1Sc1ncc(C(=O)N2CCCCC2)cc1Cl`, the “Percent Effect” value is 1.099%.
Consider `CCOc1ccc(NS(=O)(=O)c2cc(C)c(C(=O)O)s2)cc1F`, for which the “Percent Effect” value came out at -1.908%.
As for `Cc1cc(F)ccc1N1CCCC(NC(=O)CCCn2ccnc2)C1` (stereo unspecified), the “Percent Effect” value is 114.8%.
With `CC(C(=O)NC1CCCCC1)N1CCc2[nH]nc(C(F)(F)F)c2C1` (stereo unspecified), the “Percent Effect” value is reported as -5.733%.
Take `CCSCCC(C)N(C)C(=O)c1cc(C)no1` (stereo unspecified): the “Percent Effect” value was determined as -5.306%.
For the compound `CCNC(=O)N1CC[C@H]2CC(=O)N(CC(N)=O)CC[C@H]2C1`, the “Percent Effect” value is 1.469%.
